# Bioassay records from PubChem BioAssay.
# Many of the other results were omitted from the sample, so hits are more common in it than they were.
# Sa helicase inh: blocks Staphylococcus aureus DNA helicase. purified S. aureus helicase, fluorescence unwinding assay. inhibition, % (test concentration not listed). actives 0.05% (n = 120,000). AID 485395; in the data active = inhibition above about 25%, passing the limit was not always enough;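 note: 0% = mean of negative control wells and 100% = mean of positive control wells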
# Sa growth 42C: blocks Staphylococcus aureus growth | S. aureus RN4220 growth, OD600, 20 h, 42 °C; active compounds read low | relative growth, % (concentration not given with the values) | actives 0.53% (n = 170,000) | AID 720641;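 active = relative growth at most 50% at the other temperature and 20+ points below 30 °C, or under 10% at both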
# * = called active by the depositor; . = not tested or not shown.
SMILES,Sa helicase inh,Sa growth 42C
CC(C)c1cccc(C(C)C)c1N1C(=O)C=CC1=O,.,6.7*
O=c1oc2cc(Cl)c(O)c(Cl)c2s1,30,60
Cc1onc(-c2ccccc2)c1C(=O)NC12CC3CC(CC(C3)C1)C2,-7,93
CN(C)C(=O)c1cn(-c2ccccc2)nc1-c1cccs1,-14,81
CCOC(=O)c1cc(C(=O)O)nn1C,-1,99
NNc1ccc2c(Cl)cc(Cl)c(O)c2n1,21,4.2*
CC(C)NC(=O)c1ccccc1NC(=O)CN1C(=O)c2cccc3cccc1c23,-4,94
CCCn1c(NC(=O)CCC2CCCC2)nc2ccccc21,20,147
CN(CCc1ccccn1)C(=O)CC1(CC(=O)O)CCCC1,9,139
CO[C@H]1C=CO[C@@]2(C)Oc3c(C)c(O)c4c(O)c(c(C=NN5CCN(C6CCCC6)CC5)c(O)c4c3C2=O)NC(=O)C(C)=CC=C[C@H](C)[C@H](O)[C@@H](C)[C@@H](O)[C@@H](C)[C@H](OC(C)=O)[C@@H]1C,.,3.9*
Cn1c2ccc(F)cc2c2nc3n(c(=O)c21)CCS3,-3,96
CC(C)(C)C1CCc2nc(NC(=O)c3cccc(Cl)c3)sc2C1 (stereo not given),.,13*
O=C(/C=C\c1ccco1)Oc1cccc2cccnc12,17,1.6*
COc1cccc(CNc2ccc3c(c2)ncn3C2CCCCC2)c1,2,0.1*
Cc1nc(-c2ccccn2)nc(SCC(=O)c2ccccc2)c1Cl,.,106
NCCCN1CCCCC1,2,98
O=C(COC(=O)CC1CCCC1)Nc1nnc(-c2ccccc2)o1,2,21
O=C(CN1C(=O)c2ccccc2C1=O)Oc1cccc2cccnc12,15,0.8*
Cc1ccc(Nc2nc(CN(C)CCCc3[nH]nc(N)c3C#N)cs2)cc1,-11,-1.1*
CC[C@@H]1OC(=O)C[C@H](O)[C@@H](C)[C@@H](O[C@@H]2O[C@H](C)[C@@H](O[C@H]3C[C@@](C)(O)[C@@H](O)[C@H](C)O3)[C@H](N(C)C)[C@H]2O)[C@@H](C=O)C[C@@H](C)C(=O)/C=C/C(C)=C\[C@@H]1CO[C@H]1O[C@@H](C)[C@H](O)[C@H](OC)[C@@H]1OC,.,-1.0*
CC(C)n1nnnc1SCC(=O)c1ccc(F)cc1,-4,111
CCn1c2ccccc2c2cc(C#N)ccc21,25,44*
COc1ccc(-c2noc(-c3ccc(NCCc4ccccc4)c([N+](=O)[O-])c3)n2)cc1,.,96
CO[C@@]1(NC(=O)C(C(=O)O)c2ccc(O)cc2)C(=O)N2C(C(=O)O)=C(CSc3nnnn3C)CO[C@@H]21 (stereo not given in full),.,88
CC1CCC(C(C)C)C(NC(=S)Nc2cccc(F)c2)C1 (stereo not given),.,-0.8*
SMILES,Sa helicase inh,Sa growth 42C
Cc1ccc2c(CN3C(=O)CCC3=O)cc(=O)oc2c1,14,100
S=c1nc(-c2cccs2)cn[nH]1,-2,39*
COc1ccc(C(=O)n2c(=O)oc3ccc(Cl)cc32)cc1,10,97
CC(C)(C)c1ccc(Cn2c(=N)n(CC(O)c3ccco3)c3ccccc32)cc1 (stereo not given),-4,31
COC(=O)c1cn(NC(=O)CSc2ccncc2)c(=O)c2ccccc12,6,106
O=c1[nH]ncc(N2CCCC2)c1Br,14,88
O=C(Cn1ccn(-c2ccccc2)c(=O)c1=O)Nc1ccccc1,2,91
CCN(CC)c1ccc2c(C)c(CO)c(=O)oc2c1,-44,102
COc1cc(C2c3c(-c4cc(C)ccc4O)n[nH]c3C(=O)N2Cc2ccco2)cc(OC)c1OC (stereo not given),.,107
C/C(=N\n1cnnc1)c1ccc(-n2cnnn2)cc1,-4,87
O=C(/C=C/c1ccco1)OCc1nc2sc3c(c2c(=O)[nH]1)CCCC3,-14,111
O=C(Nc1ncnc2sccc12)C1CCCCC1,8,4.5*
CCn1c2ccccc2c2cc(C(N)=O)ccc21,10,86
CS(=O)c1nc(-c2ccccc2)cc(C(F)(F)F)n1 (stereo not given),7,-0.2*
Cn1ccccc1=S,-2,101
O=C1C(Nc2cccc(O)c2)=C(n2nnc3ccccc32)C(=O)c2ccccc21,15,0.6*
Nc1snnc1-c1ccc(Cl)cc1,.,100
C[C@@H]1CN(c2c(F)c(N)c3c(=O)c(C(=O)O)cn(C4CC4)c3c2F)C[C@H](C)N1,.,-0.1*
CN(CC1CCCO1)S(=O)(=O)c1ccc(C(=O)Nc2nnc(-c3ccccc3)o2)cc1 (stereo not given),8,-0.1*
Cc1cc(OCC(=O)NCc2ccco2)c(C)cc1Br,7,93
CN(C)c1ccc(C2=CC=CC(=C3C=CC(=[N+](C)C)C=C3)O2)cc1,74*,2.5*
c1ccc(-c2c(-c3ccccc3)n(Cc3ccco3)c3ncnc(NCCCn4ccnc4)c23)cc1,-19,0.1*
Cc1ccc(/C=C(\C#N)C(=O)NCCc2ccccc2)o1,-176,94
O=C(Cc1cccs1)NN1CCOCC1,6,106
CCN1/C(=C/c2ccc3ccccc3[n+]2CC)Sc2cc(NC(C)=O)ccc21,6,101
SMILES,Sa helicase inh,Sa growth 42C
CCn1c2ccccc2c2nnc(N3CCc4ccccc4C3)nc21,0,87
CCc1ccc(OC(=O)/C=C/c2ccco2)cc1,-2,106
O=C1NC(=O)/C(=C\c2cccc(C(F)(F)F)c2)S1,-31,7.3*
COC1(NS(=O)(=O)c2ccc(C)cc2)C(C)=CC(=O)C=C1C,23,1.7*
N#CCN(CC#N)C(=O)c1ccco1,17,94
CCN1/C(=C/c2ccc3cc(C)ccc3[n+]2C)Sc2cc(OC)ccc21,-26,-1.5*
CN(Cc1ccc(OC(F)F)cc1)S(=O)(=O)c1ccccc1C#N,10,111
Cc1cccc(Cn2nnc3c(=O)[nH]c(C4CCN(C(=O)c5ccccc5F)CC4)nc32)c1,.,103
O=C(NCCc1ccccc1)c1sc(=S)n2c1[nH]c(=O)c1ccccc12,8,93
O=C1CC(c2ccccc2)S(=O)(=O)c2ccccc2N1 (stereo not given),.,109
O=C(Oc1cccc2cccnc12)c1cc(C(F)(F)F)cc(C(F)(F)F)c1,.,1.3*
COC(=O)C1=C(CN2CC(C)CC(C)C2)NC(=O)NC1c1ccc(OC)cc1 (stereo not given),0,93
Cc1c(C(=O)NCc2ccco2)oc2c1C(=O)CCC2,7,116
CC(C)[C@H](NC(=O)Cc1ccccc1)C(=O)OCn1nnc2ccccc2c1=O,-7,89
CC(=O)OCC1=C(C(=O)O)N2C(=O)[C@@H](NC(=O)Cc3cccs3)[C@H]2SC1,.,-0.7*
Cc1cc(C)c(NC(=O)c2cn3c4c(c(N5CCN(C)CC5)c(F)cc4c2=O)OCC3C)c(C)c1 (stereo not given),-2,71
CN1/C(=C\C(=O)COC(=O)Cc2cn3ccsc3n2)C(C)(C)c2ccccc21,-54,106
O=C(Cc1ccccc1)Oc1cccc2cccnc12,21,.
CCN(CC)S(=O)(=O)c1ccc(N2CCCCC2)c(C(=O)O)c1,-6,102
CCOc1ccc(NC(=O)N2CCN(c3ccc(Cl)c(Cl)c3)CC2)cc1,.,107
CS(=O)(=O)n1nc(-c2ccco2)nc1NCc1ccccc1Cl,.,97
CCOCCCn1c(C)c(C)c(C#N)c1N,-45,93
NC(=NCCCCCCN=C(N)/N=C(\N)Nc1ccc(Cl)cc1)/N=C(\N)Nc1ccc(Cl)cc1,.,-0.8*
CCCCNC(=S)Nc1ccc(OC)cc1,-9,110
O=C(OCc1ccccc1Cl)c1ccc2c(=O)n3c(nc2c1)CCC3,14,84
CCN(Cc1ccccc1)C(=O)CSc1nc2ncccc2o1,19,103
C=CCSc1nnc(-c2ccc(C(C)(C)C)cc2)n1Cc1ccco1,7,8.7*
